From PubChem BioAssay come the findings set out here.

A number with no mark means an inactive call.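 Rule for the calls, unless noted: active = viability at or under a set limit in both replicates, limit being median viability minus 3 SD (cut at about 48% in these data, passing the limit was not always enough); inconclusive = at or under the limit in just one replicate; inactive = at or above the limit in both replicates.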

The nature of one experiment: H69AR cell proliferation blockers – human, duplicate replicates, primary screen (AID 580).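 Note: 100% = mean luminescence of untreated wells and 0% = no signal.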 The settings on record: H69AR lung tumor cells viability, ATP luminescence, 72 h; at 10 µM; hits give low values.
Consider `CC(=O)Nc1ccc(NS(=O)(=O)c2ccc(Cl)c(C(=O)O)c2)cc1`, for which the viability was 103%.
The same measure, in the same setting: the same measure for `CCN1CCCC1CNCc1ccc(Cl)cc1Cl` (stereo not drawn): 104%.
The same measure, in the same setting: to `Cc1sc2ncnc(SCC(=O)N3CCCC3)c2c1C` belongs 93%; to `Brc1ccc2[nH]ncc2c1`, 91.6%; to `CCOC(=O)c1cccc(NC(=O)CSc2nc3cccnc3n2C)c1`, 93.2%.
Still for that read-out and setting: the same measure for `CCn1c(SCC(=O)N2c3ccccc3CCc3ccccc32)nc2c1c(=O)n(C)c(=O)n2C`: 94.3%; for `CCN(C(=O)CN1CCN(c2ccccc2OC)CC1)c1c(N)n(Cc2ccccc2)c(=O)[nH]c1=O`: 100%; for `O=C(NCc1ccccn1)c1ccc2nc(-c3ccco3)c(-c3ccco3)nc2c1`: 73.8%.
`COCCNC(=O)c1c(N)n(/N=C/c2cccs2)c2nc3ccccc3nc12`: the viability was 74.7%.
The same measure, in the same setting: to `CN(C)Cc1c(O)ccc2oc(Cc3ccccc3)cc12` belongs 91%; to `COc1cc(/C=N/n2c(C)nnc2C)cc(OC)c1OC`, 103%.
`Cn1c(=O)c2c(nc(NCc3ccco3)n2C/C=C/c2ccccc2)n(C)c1=O`: the viability is 101%.
The same measure, in the same setting: the same measure for `CCn1c(C(Cc2ccccc2)NC(=O)COC)nc2ccccc21` (stereo not drawn): 87.4%.
On the same count and under the same terms, the same measure for `COc1ccccc1OCc1ccc(C(=O)Nc2ccncc2)o1`: 89.4%.
Still for that read-out and setting: the same measure for `COc1ccc(OC)c(-n2nnnc2SCC(=O)NCc2ccc3c(c2)OCO3)c1`: 93.9%; for `O=C(CSc1nnc(-c2cnccn2)n1Cc1ccco1)c1ccc(Cl)cc1`: 80.7%.
In the case of `Cc1cc(=O)oc(C)c1C(=O)O`, the viability is 92%.
As to `COc1cccc(CN=CC2=C(O)CC(C)(C)CC2=O)c1OC`, the viability is 100%.
`O=C(CCNC(=O)Cn1ccc2ccccc2c1=O)NCCN1CCN(c2ccccc2F)CC1`: the viability was 88.1%.
On to `Cn1cccc1Cc1nnc(SCC(N)=O)n1-c1ccc(F)cc1`, for which the viability is 99.8%.
The same measure, in the same setting: the same measure for `N#CC1=C(N)N(c2ccccc2)C(c2ccco2)C1(C#N)C#N` (stereo not drawn): 85.5%; for `CCCNC(=O)C1=C(C)C(=O)OC12CCC(C)CC2` (stereo not drawn): 95.3%; for `CCCS(=O)(=O)C(=C1Nc2ccccc2N1)S(=O)(=O)CCC`: 103%.
On the same count and under the same terms, the same measure for `O=C(CC(CC(=O)c1ccccc1)C(=O)O)c1ccccc1`: 102%; for `CCS(=O)(=O)N1CCC(C(=O)NC2CCCCC2)CC1`: 97.4%; for `COc1ccc(N2C(=O)C3CCCN3C2c2ccc(F)cc2)cc1Cl` (stereo not drawn): 87.4%.
As to `O=C(Nc1nccs1)c1ccc(Cl)c(S(=O)(=O)N2CCCCC2)c1`, the viability was 87.2%.
With `CC(=O)N1CCc2cc(S(=O)(=O)CCC(=O)Nc3cccc(F)c3)ccc21`, the viability was 93.8%.
Same read-out and setting: the same measure for `Oc1ccc(N2CCN(C(c3cccnc3)c3nnnn3Cc3ccccc3)CC2)cc1` (stereo not drawn): 90.2%; for `CCOP(=O)(c1ccc(N(C)C)cc1)C(O)c1c(Cl)cccc1Cl` (stereo not drawn): 90.1%; for `CCCn1c(SCC(=O)NC(C)(C)C)nnc1C(C)C`: 93%.
For the compound `CCCCOC(=O)Cn1c(=N)n(CCN2CCOCC2)c2ccccc21`, the viability is 95.5%.
Turning to `CCOC(=O)c1c(C)n(C)c2ccc(O)c(S(=O)(=O)c3ccccc3)c12`, the viability is 87.9%.
Same read-out and setting: to `CCN1CCN(CCNC(=O)c2cn(C(C)c3ccccc3F)nn2)CC1` (stereo not drawn) belongs 96.4%.
On to `Cc1ccnc(NS(=O)(=O)c2ccc(NC(=O)Cc3cccs3)cc2)n1`, for which the viability was 100%.
The same measure, in the same setting: the same measure for `c1ccc(CSCc2cn3ccsc3n2)cc1`: 99.1%; for `Cc1nnc(N(C)C(=O)c2cccnc2)s1`: 88.7%; for `O=C(NC1CCCCC1)C(c1ccco1)N(Cc1cccnc1)C(=O)C1COc2ccccc2O1` (stereo not drawn): 81.1%.
The same measure, in the same setting: the same measure for `Cc1cc(Cn2ccnc2)c(C)cc1Cn1ccnc1`: 101%.

The nature of another experiment: MRP1 drug-resistance reversers in H69AR cells – cell-based, doxorubicin co-treatment, pilot screen (AID 601;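 active = viability loss from added drug above about 55%, and viability with drug at most 40%, in both replicates, limit read from the data, passing the limit was not always enough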). The conditions noted are these: H69AR cells + 2 uM doxorubicin, CellTiter-Glo, 72 h; at 10 µM; hits give high values.
In the case of `CC(=O)Nc1ccc(NS(=O)(=O)c2ccc(Cl)c(C(=O)O)c2)cc1`, the differential viability (reversal) is 9.96%.
The same measure, in the same setting: the same measure for `CCN1CCCC1CNCc1ccc(Cl)cc1Cl` (stereo not drawn): 9.34%; for `Cc1sc2ncnc(SCC(=O)N3CCCC3)c2c1C`: 9.69%; for `Brc1ccc2[nH]ncc2c1`: 0.11%.
Still for that read-out and setting: the same measure for `CCOC(=O)c1cccc(NC(=O)CSc2nc3cccnc3n2C)c1`: -1.5%.
As for `CCn1c(SCC(=O)N2c3ccccc3CCc3ccccc32)nc2c1c(=O)n(C)c(=O)n2C`, the differential viability (reversal) is -1.58%.
Still for that read-out and setting: the same measure for `CCN(C(=O)CN1CCN(c2ccccc2OC)CC1)c1c(N)n(Cc2ccccc2)c(=O)[nH]c1=O`: 9.64%; for `O=C(NCc1ccccn1)c1ccc2nc(-c3ccco3)c(-c3ccco3)nc2c1`: -5.92%; for `COCCNC(=O)c1c(N)n(/N=C/c2cccs2)c2nc3ccccc3nc12`: 0.24%.
Consider `CN(C)Cc1c(O)ccc2oc(Cc3ccccc3)cc12`, for which the differential viability (reversal) is 11%.
Same read-out and setting: to `COc1cc(/C=N/n2c(C)nnc2C)cc(OC)c1OC` belongs 19.3%.
The same measure, in the same setting: the same measure for `Cn1c(=O)c2c(nc(NCc3ccco3)n2C/C=C/c2ccccc2)n(C)c1=O`: 5.26%.
Same read-out and setting: the same measure for `CCn1c(C(Cc2ccccc2)NC(=O)COC)nc2ccccc21` (stereo not drawn): 8.84%; for `COc1ccccc1OCc1ccc(C(=O)Nc2ccncc2)o1`: -0.005%.
With `COc1ccc(OC)c(-n2nnnc2SCC(=O)NCc2ccc3c(c2)OCO3)c1`, the differential viability (reversal) is -1.01%.
Still for that read-out and setting: to `O=C(CSc1nnc(-c2cnccn2)n1Cc1ccco1)c1ccc(Cl)cc1` belongs -2.83%; to `Cc1cc(=O)oc(C)c1C(=O)O`, 7.3%; to `COc1cccc(CN=CC2=C(O)CC(C)(C)CC2=O)c1OC`, -0.91%.
Same read-out and setting: the same measure for `O=C(CCNC(=O)Cn1ccc2ccccc2c1=O)NCCN1CCN(c2ccccc2F)CC1`: 9.11%; for `Cn1cccc1Cc1nnc(SCC(N)=O)n1-c1ccc(F)cc1`: 12.2%.
On to `N#CC1=C(N)N(c2ccccc2)C(c2ccco2)C1(C#N)C#N` (stereo not drawn), for which the differential viability (reversal) was -0.88%.
Still for that read-out and setting: to `CCCNC(=O)C1=C(C)C(=O)OC12CCC(C)CC2` (stereo not drawn) belongs 5.14%; to `CCCS(=O)(=O)C(=C1Nc2ccccc2N1)S(=O)(=O)CCC`, 12.9%.
Regarding `O=C(CC(CC(=O)c1ccccc1)C(=O)O)c1ccccc1`, the differential viability (reversal) is 5.54%.
Same read-out and setting: the same measure for `CCS(=O)(=O)N1CCC(C(=O)NC2CCCCC2)CC1`: 11.3%; for `COc1ccc(N2C(=O)C3CCCN3C2c2ccc(F)cc2)cc1Cl` (stereo not drawn): -1.33%; for `O=C(Nc1nccs1)c1ccc(Cl)c(S(=O)(=O)N2CCCCC2)c1`: -9.49%.
Regarding `CC(=O)N1CCc2cc(S(=O)(=O)CCC(=O)Nc3cccc(F)c3)ccc21`, the differential viability (reversal) was 13.1%.
With `Oc1ccc(N2CCN(C(c3cccnc3)c3nnnn3Cc3ccccc3)CC2)cc1` (stereo not drawn), the differential viability (reversal) was -2.76%.
On the same count and under the same terms, the same measure for `CCOP(=O)(c1ccc(N(C)C)cc1)C(O)c1c(Cl)cccc1Cl` (stereo not drawn): 0.49%; for `CCCn1c(SCC(=O)NC(C)(C)C)nnc1C(C)C`: 3.9%; for `CCCCOC(=O)Cn1c(=N)n(CCN2CCOCC2)c2ccccc21`: 16.3%.
On the same count and under the same terms, to `CCOC(=O)c1c(C)n(C)c2ccc(O)c(S(=O)(=O)c3ccccc3)c12` belongs -1.07%.
As for `CCN1CCN(CCNC(=O)c2cn(C(C)c3ccccc3F)nn2)CC1` (stereo not drawn), the differential viability (reversal) was 8.63%.
The same measure, in the same setting: to `Cc1ccnc(NS(=O)(=O)c2ccc(NC(=O)Cc3cccs3)cc2)n1` belongs 8.61%; to `c1ccc(CSCc2cn3ccsc3n2)cc1`, 14.5%.
As for `Cc1nnc(N(C)C(=O)c2cccnc2)s1`, the differential viability (reversal) was 1.22%.
The same measure, in the same setting: to `O=C(NC1CCCCC1)C(c1ccco1)N(Cc1cccnc1)C(=O)C1COc2ccccc2O1` (stereo not drawn) belongs -7.03%.
The same measure, in the same setting: to `Cc1cc(Cn2ccnc2)c(C)cc1Cn1ccnc1` belongs 6.74%.

For orientation: viability means a read-out of living cells in per cent, often relative to untreated cells.
